# From PubChem BioAssay (NCI)
# The panel holds about 83,000 compounds, 20% with a hit somewhere; the sample as a whole holds those more often.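 Values shown are percent growth following 48 h exposure of cells in 96-well plates to a single concentration of compound; below 10 was considered active.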 Values without a mark were called inactive. Activity calls are given as the source filed them.
# Columns and labels:
# Assay in all cases: NCI-60 one-dose screen, 48 h (100 = growth as untreated, 0 = no growth, -100 = all killed)
# Details in all cases: 10 µM
# [1] = tested on: NCI-H23 lung
# [2] = tested on: NCI-H226 lung
# [3] = tested on: NCI-H322M lung
# [4] = tested on: NCI-H460 lung
# [5] = tested on: HOP-92 NSCLC
# [6] = tested on: NCI-H522 lung
# [7] = tested on: A549/ATCC NSCLC
# [8] = tested on: 786-0 renal
# [9] = tested on: COLO 205 colon
# [10] = tested on: HOP-62 NSCLC
Compound,growth [1] [%],growth [2],growth [3] [%],growth [4],growth [5],growth [6],growth [7] [%],growth [8] [%],growth [9],growth [10] [%]
COc1cc2c(cc1O)CC[C@@H]1C2CC[C@@]2(C)C1CC[C@@H]2O (stereo not given in full),406,57.7%,53.5,8.58% (active),79.8%,1.84% (active),13.9,36,82.5%,
NNc1ccccc1C(=O)O,111,96%,128,,98.1%,,109,113,107%,104
O=C1C=C(Nc2ccc([N+](=O)[O-])cc2)c2ccccc2C1=O,30.1,77.6%,75.3,,,21.5%,33.3,66.6,105%,51.9
CC1=NN(c2ccccc2)C(=O)/C1=C\N1CC(=O)NC1=S,98.1,98.4%,108,,,81.7%,100,104,106%,99.5
CCCCC(=O)c1ccc(OC)cc1,99.7,99.7%,111,,,91.2%,97.4,96.2,118%,112
NC(N)=Nc1cc2ccccc2c2ccccc12,86.7,89.5%,98.7,,,-49.2% (active),27.8,90.6,44.9%,101
CC(=O)Nc1cccc(Cl)c1C,103,102%,94,,,87.7%,88.2,96.5,107%,100
O=C(O)c1ccnc(Br)c1,97.8,92.6%,106,104%,96.9%,105%,102,102,107%,
C/C(=C\c1ccc([N+](=O)[O-])cc1)C(=O)O,102,98.3%,111,102%,95.1%,87.1%,91.7,96.7,,
O=C(O)c1cccc([N+](=O)[O-])c1,95,107%,97.4,106%,96%,112%,105,104,113%,
Cc1ccc(/C=C2\SC(=S)N(c3ccc(F)cc3)C2=O)o1,88.3,72.4%,90.2,,87.6%,70.6%,87.5,40.2,92.4%,83.1
CC(C)C(C#N)(C(C)C)C(C)C,104,104%,107,102%,95.5%,92%,97.1,113,109%,
C/C=C/CC(C)C(O)C1C(=O)NC(CC)C(=O)N(C)CC(=O)N(C)C(CC(C)C)C(=O)NC(C(C)C)C(=O)N(C)C(CC(C)C)C(=O)NC(C)C(=O)NC(C)C(=O)N(C)C(CC(C)C)C(=O)N(C)C(CC(C)C)C(=O)N(C)C(C(C)C)C(=O)N1C (stereo not given),20.1,5.76% (active),33.8,,,9.55% (active),17.2,41.9,-72.8% (active),35.6
COC(=O)c1ccc(NC(=O)CCl)cc1,85.3,118%,95.7,,,,79.2,93.5,103%,88.5
Cc1cccc(CO)c1,94.5,99%,102,105%,102%,105%,102,104,105%,
CC(=O)OCCC(C)CCC=C(C)C (stereo not given),105,105%,114,104%,98.8%,92.7%,101,108,114%,
N/N=C(/Cc1ccccc1)NNC(N)=S,99,108%,82.7,103%,119%,72.4%,74.4,111,,
CC1OC(Oc2c(-c3ccc(O)c(O)c3)oc3cc(O)cc(O)c3c2=O)C(O)C(O)C1O (stereo not given),102,96.1%,106,105%,88.6%,102%,102,108,104%,
CC(=O)OC1CC2C(C)(C)OC3CC(=O)OCC32C2CCC3(C)C(=CCC3c3ccoc3)C12C (stereo not given),108,98.7%,111,108%,-13% (active),35.6%,104,103,76.1%,
CCOC(=O)CCCS(C)(=O)=O,98.6,109%,120,110%,87%,109%,109,110,110%,
CCCCNC1(C#N)CCN(Cc2ccccc2)CC1,86.8,104%,98.8,110%,90.4%,84.9%,110,84.5,,
CCOC(=O)c1ccc(Nc2sc(C(=O)c3cccc([N+](=O)[O-])c3)c(N)c2C#N)cc1,34.2,41%,55,4.75% (active),43%,5.23% (active),48.3,24.7,,
O=C(/C(=N/O)c1ccccc1)c1ccccc1,105,91.2%,95.8,108%,96.6%,109%,98.1,98.1,115%,
Cc1cc(NC(=O)CSCC(=O)O)no1,102,110%,96.7,110%,107%,101%,97.2,103,110%,
Cc1cc(N)c(S(=O)(=O)O)c(N)c1,97,99.6%,101,104%,47.1%,87.9%,109,105,,

Compound,growth [1] [%],growth [2],growth [3] [%],growth [4],growth [5],growth [6],growth [7] [%],growth [8] [%],growth [9],growth [10] [%]
CC1(C)OC(=O)C(c2ccsc2)C(=O)O1,95,105%,102,113%,104%,82.6%,84.7,108,,
C#CC(C(C)C)N(CCO)CCCC (stereo not given),120,96.6%,107,,,107%,95.8,108,108%,98.8
CCOC(=O)Nc1nn[nH]n1,102,107%,129,,97.3%,,103,105,107%,113
c1ccc(Cc2ccccc2)cc1,107,112%,96.2,,59.2%,,39.8,92.7,125%,101
Cc1c(C(=O)O)c(=O)n(-c2ccccc2)n1C,92,103%,122,,,104%,108,113,110%,96.7
COc1cc(/C=C/C(=O)c2ccccc2)cc(OC)c1OC,78.1,98.7%,95.5,,76%,,89.4,89,48%,104
COc1cccc(COC(=O)Nc2ccccc2)c1OC,110,96.6%,101,,109%,,94.5,98.9,114%,100
COc1cc(/C=C(\C#N)C(=O)c2ccccc2)ccc1OCc1ccccc1,91.5,92.3%,91.6,101%,95.7%,97.6%,104,101,,
CCOC(=O)C(CCC(C)C)C(=O)OCC,103,98.2%,112,,93.6%,,102,113,110%,105
COc1ccc(OC)c(/C=C2\CCc3ccccc3C2=O)c1,62.7,76.5%,70,13.9%,45.2%,22.5%,42.6,46.9,,
CC(C)=NNC(N)=S,77.7,83.7%,104,83.4%,85.8%,88%,92.6,104,83.5%,
O=C(O)c1ccc(S(=O)(=O)O)cc1,101,99.6%,98.8,,76.3%,,91.5,89.7,129%,99.3
CC(C)CCOC(=O)c1ccccc1,106,102%,95.6,106%,101%,104%,102,99.8,105%,
O=C(O)[C@@H]1[C@H]2C[C@H]3c4[nH]c5ccccc5c4CCN3C[C@@H]2CC[C@@H]1O,102,103%,110,121%,109%,18.2%,101,76,123%,
C#CC(C)(O)c1ccc(Cl)cc1 (stereo not given),92.4,78.2%,99.9,104%,,91.4%,99.2,95.5,103%,
C1CNC(C2=NCCN2)=N1,106,103%,90.9,101%,93.6%,101%,,103,114%,
Cc1ncc(C#N)c(N)n1,99,94.8%,89.1,102%,87.1%,102%,106,96.4,107%,
OCCN1CCOCC1,115,112%,125,104%,115%,,104,,119%,
CC(C)(O)C#CC#CC(C)(C)O,88.9,79.4%,102,104%,,82.5%,91.5,106,,
Cc1cc(=O)n(-c2ccc(F)cc2)[nH]1,103,98.3%,95.6,106%,,97.6%,102,105,107%,
COc1ccc2c(c1)CCc1c-2n[nH]c1-c1[nH]nc2c1CCc1cc(OC)ccc1-2,75.4,82.7%,90.5,53.5%,84.6%,34%,79,64.7,67.8%,
CC1(C(N)=O)CCC(C(=O)O)C1(C)C (stereo not given),103,95.5%,95.2,103%,94.3%,106%,98,98,108%,
CN(C)c1nc2c([nH]1)c(=O)n(C)c(=O)n2C,99.8,81.2%,105,103%,,73.1%,92.2,105,,
N#CSc1cc(S(N)(=O)=O)ccc1N,104,108%,114,114%,135%,,102,,113%,
